Screening data (PubChem)
Most compounds without a hit are left out; they make up all but 11% or so of the library.
HCV inh: HCV inhibition; Huh7.5.1 HCVcc-Cre infection, luciferase reporter, 44 h; Potency, µM (doses to about 41.8 µM), for the others: top-dose activity change, negative = inhibition, usual class: inhibitors; 340,000 compounds, 3.4% hits; AID 651820; also: % is scaled to controls: 0 for no effect and ±100 for the full control effect
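After 44 h co-culture of compound, cells and HCVcc-Cre (~0.5 moi), substrate is added for 15 min at room temperature and luciferase measured over 15 sec. Cells were seeded at 1,000/well and pre-cultured 4 h.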
VACV mCherry inh: vaccinia inhibition (mCherry reporter); Vaccinia virus mCherry reporter infection, fluorescence; Potency, µM (top dose mostly 36.5 µM), for inactives: at the top dose activity change, negative = inhibition, actives largely listed as inhibitors; 310,000 compounds, 0.63% hits; calls by dose curve; tested in A549 cells; also: % is scaled to controls: 0 for no effect and ±100 for the full control effect; nearly all actives have a fitted effect of over 35% in size
Pf growth 96h: P. falciparum growth inhibition at 96 hour, primary screen for plastid delayed-death inhibitors | Potency, µM (top dose mostly 28.7 µM), for inactives: at the highest dose activity change, negative = inhibition, actives largely listed as inhibitors | P. falciparum luciferase reporter growth, 96 h | 320,000 compounds, 6.9% hits; also: % is scaled to controls: 0 for no effect and ±100 for the full control effect
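Cell-based qHTS: luciferase-tagged P. falciparum in erythrocytes (2% hematocrit, 0.05% parasitemia final) incubated with compounds for 96 hours, 37 C, 5% CO2; luciferase detection reagent then added and luminescence measured.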
NS1 function inh: blocks influenza NS1 protein function; Potency, µM (doses to about 46.1 µM), for inactives: at the highest dose activity, positive = more growth; 270,000 compounds, 0.4% hits; calls by dose curve; also: actives are rising curves; nearly all actives have a fitted effect of over 50% in size
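Growth recovery, yeast-based: influenza A NS1 expressed in S. cerevisiae causes slow growth, and suppressors are detected by OD600. The parent strain without NS1 is used as positive control.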
Pf growth 48h: P. falciparum growth inhibition at 48 hours (one generation) | AID 504832 | 310,000 compounds, 5.9% hits | P. falciparum luciferase growth in erythrocytes, 48 h | Potency, µM (titrated, usually from 28.7 µM), without a hit: at the top dose activity change, negative = inhibition, usual class: inhibitors; also: % is scaled to controls: 0 for no effect and ±100 for the full control effect
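Luciferase-expressing parasites in RBCs, 2% Hct / 0.1% parasitemia final; RPMI 1640 + 0.5% Albumax; 37 C, 5% CO2, one generation; luminescence read-out, lower signal = inhibition.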
VACV Venus inh: inhibitors of vaccinia virus (Venus reporter); Vaccinia virus Venus reporter expression, fluorescence; Potency, µM (titrated, usually from 36.5 µM), for the others: at the top dose activity change, negative = inhibition, actives largely listed as inhibitors; 330,000 compounds, 0.46% hits; AID 720580; calls by dose curve; tested in A549 cells; also: % is scaled to controls: 0 for no effect and ±100 for the full control effect; nearly all actives have a fitted effect of over 30% in size
Active calls of the source: *; i = inactive; ? = inconclusive; / = not tested or not shown; [ ] = dose if it differs, or a comment. Unless noted, calls follow the shape of the dose curve; as a rule, active = well fitted inhibition curve with a large enough effect; inconclusive = small, poorly fitted or top-dose-only effect, or another doubt; inactive = no such curve, though single readings can be large or run the other way. Potency is read from the fitted curve at half-maximal effect.

SMILES | HCV inh | VACV mCherry inh | Pf growth 96h | NS1 function inh | Pf growth 48h | VACV Venus inh
Clc1ccc(NC2=NCCC2)cc1Cl | -9.4% | / | ? | -7.5% | ? | -16.7%
COC(=O)C1CCN(S(=O)(=O)c2ccc(Br)s2)CC1 | 8.2% | -13.6% | ? | / | -25.6% | -12.5%
O=C(NC1CCCCC1)C(c1cccnc1)N(C(=O)CCl)c1cccc(Cl)c1 (configuration not stated) | 0.891µM* | ? | ? | 14.7% | ? | ?
O=C(NCc1ccccn1)C1CC(c2ccc(F)cc2)=NO1 (configuration not stated) | 3.7% | / | 2.94µM* | -2.5% | / | /
CC1=C(C)/C(=N\OC(=O)/C=C/c2ccccc2)C=CC1=O | -2.6% | -5.4% | ? | 0.9% | 10.4µM* | 2.7%
O=C(Nc1ccccc1C(=O)NCc1cccnc1)c1ccco1 | ? | -0.2% | -7.3% | 3.3% | / | -5.5%
Cc1ccc(NC(=O)c2ccc(Cl)c(NC(=O)c3cccs3)c2)cc1 | 12.6µM* | / | ? | -41.1% | 8.0% | /
CCN(CC)CCC(=O)Nc1ccc2c(c1)N(C(=O)CN(CC)CC)c1ccccc1CC2 | ? | / | ? | 10.2% | 10.4µM* | -11.5%
Cc1ccc(C(=O)CN2CCOCC2)cc1 | / | -9.6% | / | / | / | -9.7%
Cc1c(C(=O)NCCc2ccc(Cl)cc2)sc2nc3n(c(=O)c12)CCCC3 | / | -20.3% | / | / | / | -6.1%
COc1ccc(-c2nc(-c3ccc(Br)cc3)no2)c(OC)c1 | / | -18.3% | ? | 5.3% | 202.9% | -13.1%
CCOc1ccc(/C=N/OCC(=O)Nc2ccc(OCc3ccccc3)cc2)cc1OC | -13.3% | -16.4% | ? | 9.2% | -8.8% | -7.9%
Cc1ccc(Cl)cc1N(Cc1ccc(C(=O)NCc2cccnc2)cc1)S(=O)(=O)c1ccccc1 | 32.8% | -17.6% | 13.1µM* | -3.7% | ? | -7.1%
O=c1ccc(-c2nc3ccccc3n2Cc2ccc(Cl)cc2)c[nH]1 | -0.3% | i | 9.28µM* | -2.1% | 5.86µM* | -15.0%
Cc1nc2c(ccc3nc(NC(=O)c4ccc(S(=O)(=O)N(C)C)cc4)sc32)s1 | ? | i | ? | -13.7% | -15.8% | -1.7%
COc1ccc(/C=C2\SC(=Nc3ccccc3)NC2=O)cc1 | / | / | ? | 4.8% | ? | /
COc1cc(NC(=O)COC(=O)c2ccc(C)c(S(=O)(=O)N3CCCCC3)c2)c(C)cc1[N+](=O)[O-] | ? | i | ? | ? | 6.3% | -11.6%
Cc1ccccc1[C@]1(C)ON(c2ccccc2C(F)(F)F)C1=O | -7.1% | / | 1.31µM* | / | 1.85µM* | /
COc1ccc(N2CCN(CC(=O)Nc3ccccc3C(=O)NCc3ccccc3)CC2)cc1 | ? | / | ? | / | 13.1µM* | /
CN=c1sc(C(=O)Nc2ccccc2)c(C)n1C | -20.6% | -1.5% | 3.6% | / | 34.2% | -4.3%
CC(CC(=O)N1CCN(c2cccc(Cl)c2)CC1)S(=O)(=O)c1ccc2c(c1)NC(=O)CO2 (configuration not stated) | 6.31µM* | / | ? | 3.7% | ? | /
C/C(CC(=O)Nc1ccc(Cl)c(C(F)(F)F)c1)=N\NC(=O)c1cccc(O)c1 | -13.3% | -14.2% | -1.1% | -21.5% | 11.7µM* | -4.9%
Cc1ccc(S(=O)(=O)c2ccc([N+](=O)[O-])o2)cc1 | 3.55µM* | ? | / | / | / | ?
CCOC(=O)C1=C(COC(=O)c2ccc(C)c(S(=O)(=O)N3CCOCC3)c2)NC(=O)NC1C (configuration not stated) | ? | -17.9% | 4.7% | / | ? | -11.3%
CCc1n[nH]c(=S)n1/N=C/c1ccc(NC(C)=O)cc1 | 0.3% | -3.9% | 11.4% | 3.3% | 0.0% | -13.8%
SMILES | HCV inh | VACV mCherry inh | Pf growth 96h | NS1 function inh | Pf growth 48h | VACV Venus inh
O=C(O)CCCn1ccc2cc(S(=O)(=O)N3CCCC3)ccc21 | 11.7% | -8.4%[7.34 µM] | 13.1µM* | 7.4% | 2.6% | 1.6%[7.34 µM]
Oc1ccccc1-c1cc(-c2ccc(F)cc2)n[nH]1 | ? | -23.0% | ? | -41.5% | 61.6% | -12.4%
Cc1ccc(CNC(=O)c2ccc(N3CCC4(CC3)CC(c3cccc(Br)c3)=NO4)c(NC(=O)c3ccccc3)c2)cc1 | ? | -2.3% | ? | / | 9.28µM* | -4.0%
O=C(C[n+]1cc(-c2ccc(Br)cc2)n2c1CCCCC2)c1ccccc1 | -1.1% | -2.1% | ? | / | 1.65µM* | -8.8%
CNc1nc2c(c(=O)n(C)c(=O)n2C)n1Cc1ccccc1 | ? | / | 7.8% | 6.7% | 6.8% | /
CCN(CC)S(=O)(=O)c1cccc(-c2nnc(SCCOc3ccccc3C)o2)c1 | 12.6µM* | / | ? | -6.2% | ? | /
Cc1ccc(S(=O)(=O)Cc2ccc(C(=O)N3CCN(c4ccc(F)cc4)CC3)o2)cc1 | -28.3% | -6.5% | ? | -17.0% | / | -16.1%
O=c1[nH]c(=O)n(-c2cccc3ccccc23)c(O)c1/C=N/N1CCCCC1c1cccnc1 (configuration not stated) | 5.1% | i | ? | 4.5% | 1.7% | -10.5%
COc1cc(OC)cc(C(=O)Nc2nc(CC(=O)NCc3ccc(F)cc3)cs2)c1 | ? | ? | 11.7µM* | / | ? | -29.6%
O=C1NC(c2ccc3c(c2)OCO3)Nc2ccccc21 (configuration not stated) | 4.0% | / | ? | 8.1% | 37.7% | ?
COc1ccc(NC(=O)CCN2CCN(S(=O)(=O)c3ccc(Cl)cc3)CC2)cc1 | -13.4% | i | / | -6.0% | ? | -4.4%
Cc1cc(C(=O)CSc2ncnc3ccccc23)c(C)n1C1CC1 | 10µM* | i | ? | / | ? | -11.9%
O=S(=O)(NCCC1=CCCCC1)c1ccc(Br)cc1 | -1.5% | -8.6% | -6.5% | -47.9% | 8.3% | -13.5%
CN1C(=O)CC(C(=O)Nc2ccc(F)cc2)SC1=Nc1ccc2c(c1)OCO2 (configuration not stated) | 2.8% | i | 19.1% | -7.5% | ? | -14.3%
Clc1c(CSc2nc3ccccc3o2)nc2sccn12 | ? | / | 0.0% | -57.5% | 72.5% | /
CN(C)S(=O)(=O)c1ccc(Cl)c(C(=O)Nc2cccc([N+](=O)[O-])c2)c1 | 11.2µM* | / | 0.7% | -5.1% | ? | /
COc1ccc(CCNc2ccc(S(=O)(=O)N3CCN(C)CC3)cc2[N+](=O)[O-])cc1 | ? | -23.8% | ? | / | ? | -16.4%
O=C(Cc1ccc(S(=O)(=O)N2CCOCC2)s1)Nc1cc(Cl)ccc1Cl | -3.9% | i | ? | / | 13.1µM* | -5.6%
O=S(=O)(c1ccccc1)N1CCN(c2nc(-c3cccnc3)nc3ccccc23)CC1 | ? | -13.8% | 8.28µM* | / | ? | -10.1%
Cc1c(-c2ccc(Cl)cc2)c(=O)oc2c(CN3CCCC3)c(O)ccc12 | / | -19.7% | / | / | / | -6.0%
COc1ccc(C2C=C(c3ccc(C)c(C)c3)Nc3ncnn32)c(OC)c1OC (configuration not stated) | ? | -28.9% | 9.28µM* | -74.7% | / | -16.9%
